Screens: PubChem, SRMLSC
Only some compounds are listed: those with a hit (about 6.8% of all), similar ones and a draw of the others.
Spn MK inh: S. pneumoniae MK inhibitors, primary screen, biochemical, PK/LDH-coupled NADH absorbance | purified MK, PK/LDH-coupled NADH absorbance 340 nm | inhibition, % at 10 µM | mevalonate kinase [Streptococcus pneumoniae D39] | AID 555, 2006 | actives 0.48% (n = 65,000);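 active means ranked among the strongest by inhibition in the single 10 µM screen, a fixed top-ranked set picked for dose follow-up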
NADH enzymes: inhibitors of PK/LDH coupling enzymes, profiling panel, artefact control, biochemical, MLSMR library; actives 0.02% (n = 65,000); coupled PK/LDH NADH assays, four targets; IC50, µM (series often up to 10 µM);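 active means single-dose screening hits from any of four coupled enzyme assays that gave an IC50 when retested across doses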;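 further: the DPM-DC format reads NADH fluorescence rather than 340 nm absorbance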
DPM-DC inhibit: S. pneumoniae DPM-DC inhibitors, primary screen, biochemical, PK/LDH-coupled NADH fluorescence | AID 556, 2006 | purified DPM-DC | actives 0.49% (n = 65,000) | calls only at 10 µM;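 active means the 320 compounds with the highest percent inhibition in the single-dose primary screen, excluding strongly autofluorescent ones, cut at about 32% in these data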;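 further: kinetic rate of NADH fluorescence loss reporting ADP formed by the decarboxylase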
Abs 340nm: compound light absorbance at 340 nm, profiling panel, artefact control, biochemical, MLSMR library, data from PS, PMK, MK assays. compound absorbance at 340 nm, fold over control. fold change at 10 µM. 65,000 tested, under 10 active. AID 708, 2007;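 active means at 10 µM dose, initial 340 nm absorbance at least 2 fold that of control wells; inactive means change under 2 fold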;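 further: initial absorbance extrapolated from kinetic A340 decline of NADH oxidation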
Autofluor 339: intrinsic fluorescence of library compounds, ex339/em460 – biochemical, MLSMR library, data from DPM-DC assay, artefact control, profiling panel. fluorescence fold increase at 10 µM. actives 5.5% (n = 65,000). compound autofluorescence, ex339/em460 nm, NADH buffer; hits give high values; 1 = no-compound wells, NADH background;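 active means at 10 µM, mean starting fluorescence two-fold or more over control wells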;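 further: signal is the first read of a kinetic run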
PMK inhibit: S. pneumoniae PMK inhibitors, primary screen, biochemical, mevalonate pathway, pilot trial included. phosphomevalonate kinase (Streptococcus pneumoniae D39). purified PMK, PK/LDH-coupled NADH absorbance 340 nm. inhibition, % at 10 µM. actives 0.49% (n = 65,000). AID 539, 2006;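 active means top-ranked compounds by inhibition in the single 10 µM screen, taking a fixed number of the strongest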
Large screens that a line does not name were inactive.

c1ccc2c(N3CCCCC3)nc(N3CCCCC3)nc2c1	none
Cc1ccc(Cn2c(=S)[nH]c3ccc(N4CCOCC4)cc3c2=O)o1	Autofluor 339 2.8
CC(=O)OC1CSc2nc3ccccc3n2C1 (configuration not stated)	none
Cc1cccc(S(=O)(=O)c2c(N)n(Cc3ccco3)c3nc4ccccc4nc23)c1	Autofluor 339 3.9 (not shown: DPM-DC inhibit)
COc1cc(C2/C(=C(\O)c3cc(C)ccc3C)C(=O)C(=O)N2CCN(C)C)ccc1O (configuration not stated)	none
CON(C)c1nc(OCCNC(=O)OCc2ccc(Cl)cc2Cl)nc(N(C)C)n1	PMK inhibit 25
CCOc1ccc(-c2cc(C(=O)N3CCN(c4ccccn4)CC3)c3ccccc3n2)cc1	none
Clc1ccc(SCCn2ccnc2)cc1	Spn MK inh 41.0
CCOC(=O)CSc1nnc(CNC(=O)Cc2ccccc2)n1C	none
CC1CCCN(CCCNC(=O)c2coc3nc4ccccc4nc23)C1 (configuration not stated)	Autofluor 339 4.88 (not shown: DPM-DC inhibit)
CCc1cc(=O)oc2cc(C)c3c(C)coc3c12	Autofluor 339 2.4
O=C(Cn1ccc2ccccc2c1=O)NCCC(=O)Nc1ccc2c(c1)OCCO2	none
c1ccc(N2CCN(c3nc(NCc4ccco4)c4ccccc4n3)CC2)cc1	none
CCOC(=O)C1CCCN(Cc2ccccc2OCC)C1 (configuration not stated)	Spn MK inh 41.0
Cc1c(C(=O)NCc2ccc3c(c2)OCO3)sc2nc(-c3ccc(F)cc3)cn12	none
O=C1NC(=O)c2cc(NC(=O)C3CCCCC3)ccc21	Autofluor 339 3.6 (not shown: DPM-DC inhibit)
CCOc1ccc2[nH]c(=O)c(C(c3nnnn3C3CCCCC3)N3CCN(CC)CC3)cc2c1 (configuration not stated)	Autofluor 339 3.7 (not shown: DPM-DC inhibit)
CCOc1ccc2nc(N3CCOCC3)nc(C)c2c1	Autofluor 339 3.8 (not shown: DPM-DC inhibit)
CN(C(=O)C1CCCO1)c1nnc(-c2ccncc2)s1 (configuration not stated)	Autofluor 339 2.6 (not shown: DPM-DC inhibit)
CCn1c(=O)c(-[n+]2ccccc2)c(O)c2ccccc21	none
CC1(C)Cc2ccccc2-c2nc3ccccc3c(=O)n21	none
O=C(Nc1ccc(O)c(C(=O)O)c1)c1ccc2c(c1)C(=O)N(CC1CCCO1)C2=O (configuration not stated)	none
COc1cc2nc(-c3cccs3)oc(=O)c2cc1OC	none
CC(C)C(C(=O)NCC1CCCO1)N(Cc1ccco1)C(=O)CNS(=O)(=O)c1ccc(F)cc1 (configuration not stated)	PMK inhibit 27.0
CCOC(=O)c1c(NC(=O)c2ccc(-n3cnnn3)cc2)sc2c1CCCC2	Autofluor 339 3
COCCn1c(SCc2ccc(C(=O)OC)o2)nnc1-c1c[nH]c2ccccc12	none
N=c1c(C(=O)NC2CCCC2)cc2c(=O)n3ccccc3nc2n1C1CCCC1	Autofluor 339 5.21 (not shown: DPM-DC inhibit)
Cc1ccc(-n2ncc3c(N4CCC5(CC4)OCCO5)ncnc32)c(C)c1	none
CCCS(=O)(=O)n1nc(-c2ccc(Br)cc2)cc1N	none
COc1ccc(CNC(=O)CSc2nnc(C)s2)cc1	none
CCn1c(=NC(=O)c2ccc(S(=O)(=O)N3CCOCC3)cc2)sc2cccc(OC)c21	Autofluor 339 4.68 (not shown: DPM-DC inhibit)
CCc1cc2c(=O)c(-n3cnc4ccccc43)coc2cc1O	Autofluor 339 4.2 (not shown: DPM-DC inhibit)
CCOC(=O)c1cnn(-c2cc(C)nc3c(-c4ccccc4)cnn23)c1N	none
Cc1ccc2c(c1)c1c(n2CC(O)CN2C(=O)CNC2=O)C(=O)CCC1 (configuration not stated)	Autofluor 339 2 (not shown: DPM-DC inhibit)
N=c1c(S(=O)(=O)c2ccccc2)cc2c(=O)n3ccccc3nc2n1CC1CCCO1 (configuration not stated)	Autofluor 339 3.08
CN(C)c1ccc(-c2nn3c(-c4ccccc4Cl)nnc3s2)cc1	Autofluor 339 3.3 (not shown: DPM-DC inhibit)
O=C(CCc1nc2ccccc2c(=O)[nH]1)OCC(=O)N1CCN(S(=O)(=O)c2ccccc2)CC1	PMK inhibit 28.0
CCN1CCCC1CNC(=O)CSc1cc(=O)n(C)c2cc(Cl)ccc12 (configuration not stated)	none
CCC(=O)NC(Nc1cccc(C)n1)(C(F)(F)F)C(F)(F)F	none
CC(CCc1ccccc1)NC(=O)C1CCN(S(=O)(=O)N2CCCCC2)CC1 (configuration not stated)	none
Cc1c(C(=O)NCC2CCCO2)oc2ccc3c(c12)C(=O)CC(C)(C)O3 (configuration not stated)	Autofluor 339 2.99
COC(=O)CSc1ccc2c(N)c(C(=O)OC)sc2c1	Autofluor 339 2.5
O=c1[nH]c(NCCO)nc2c1C1(CCCCC1)Cc1ccccc1-2	Autofluor 339 3.9 (not shown: DPM-DC inhibit)
CCOc1nc(-c2ccc(C)cc2)ccc1-c1noc(-c2cccnc2)n1	Autofluor 339 2.99
CC(=O)Nc1ccc(S(=O)(=O)N2CCN(CC(=O)NC3CCCC3)CC2)cc1	none
COc1cc(C(=O)N2CCC(NC(=O)C(Cc3ccccc3)NC(C)=O)CC2)cc(OC)c1OC (configuration not stated)	none
CCCC(C(=O)NCC1CCCO1)N(Cc1ccco1)C(=O)CNS(=O)(=O)c1ccccc1 (configuration not stated)	none
CC1(C)CC(=O)c2cnc(N3CCN(c4ccccc4)CC3)nc2C1	none
CCOC(=O)c1[nH]c2cc(OC)c(OC)cc2c1NC(=O)CN1CCN(C)CC1	Autofluor 339 3.6 (not shown: DPM-DC inhibit)
CCS(=O)(=O)N1CCC(C(=O)NCc2ccco2)CC1	PMK inhibit 26.0
Cc1nn(-c2ccccc2)c2sc(C(=O)N(CC(=O)NC3CCCC3)Cc3ccco3)cc12	none
CCCCOC(=O)c1ccc(NC(=O)c2cnc3n(c2=O)CCS3)cc1	Autofluor 339 2
COc1cc2c(cc1OC)-c1nnc(-c3cccs3)n1C(C)(C)C2	none
COc1ccc2[nH]c(=O)c(CN(C(=O)c3ccccn3)c3ccccc3)cc2c1	Autofluor 339 3.4 (not shown: DPM-DC inhibit)
CCOC(=O)c1oc2cc(O)ccc2c(=O)c1-c1ccccc1OC	none
O=S(=O)(c1ccc(-c2cn3ccccc3n2)cc1)N1CCOCC1	Autofluor 339 2.2 (not shown: DPM-DC inhibit)
CC1CCCCN1CCNC(=O)CN1C(=O)COc2ccccc21 (configuration not stated)	none
CCC(C)NC(=O)c1cnn2c(C)c3c(nc12)CCCC3 (configuration not stated)	Autofluor 339 4.9 (not shown: DPM-DC inhibit)
C=CCn1c(SCn2nnc3ccccc3c2=O)nnc1C1CCCCC1	none
Cc1cccc(CN2CCN(CC(=O)NCc3ccc(F)cc3)C2=O)c1	none
COc1ccc(C(=O)CSc2nnc(-c3ccc(C)cc3)o2)cc1	none
CC(C)OC(=O)c1cccnc1SCc1cc(=O)n2ccccc2n1	PMK inhibit 28
CCOC(=O)c1ccc(-c2c(C(=O)OCC)oc3cc(O)c(CC)cc3c2=O)o1	none
COCCCn1c(-c2ccccc2)nc2ccccc2c1=O	none
O=c1[nH]c2cc3c(cc2cc1CN(Cc1cccs1)Cc1nnnn1Cc1ccco1)OCCO3	Autofluor 339 2.4
Cn1c(=O)cc(SCC(=O)N2CCCC2)c2ccccc21	none
